PREPL inhibitor = inhibitors of human prolyl oligopeptidase-like enzyme PREPL; Q4J6C6; recombinant PREPL, fluorescence polarization activity-based probe; inhibition, % at 5.96 µM; 320,000 tested, 0.68% active; AID 2751; in the data active = inhibition above about 43%;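 also: 0% = enzyme with DMSO and 100% = wells lacking enzyme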
LYPLA1 inh = counter-screen for PME1 inhibitors: inhibitors of human LYPLA1; O75608; recombinant LYPLA1, FP-Rh probe fluorescence polarization; inhibition, % at 5.9 µM; 320,000 tested, 0.16% active; AID 2174;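 active = inhibition above the mean of all tested compounds plus 3 SD, set per campaign, cut at about 14% in these data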;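 also: inhibitors block serine hydrolase probe labeling of LYPLA1 so polarization falls; 0% = enzyme with DMSO and 100% = wells lacking LYPLA1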
Target sequence (O75608 whole entry, looked up): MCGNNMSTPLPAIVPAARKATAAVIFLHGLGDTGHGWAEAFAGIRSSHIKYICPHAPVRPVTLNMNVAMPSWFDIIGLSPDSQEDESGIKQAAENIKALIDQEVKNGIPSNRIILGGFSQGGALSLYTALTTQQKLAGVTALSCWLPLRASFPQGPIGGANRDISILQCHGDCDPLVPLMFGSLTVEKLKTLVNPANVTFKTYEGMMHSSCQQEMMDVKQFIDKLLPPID
GSTO1 counter = GSTO1 inhibition, counter-screen for RBBP9 inhibitors. P78417. inhibition, % at 5.96 µM. recombinant GSTO1, activity-based probe fluorescence polarization. 300,000 tested, 1.1% active;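 active = inhibition above the campaign mean inhibition plus 3 SD, cut at about 35% in these data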;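 also: 0% = GSTO1-1 with DMSO and 100% = wells lacking GSTO1-1 enzyme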
PME-1 inh = PME-1 (human) inhibition | recombinant PME-1, FP-Rh probe fluorescence polarization | Q9Y570 | 320,000 tested, 0.53% active | inhibition, % at 5.9 µM;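 active = inhibition above the campaign mean of all compounds plus 3 SD, cut at about 26% in these data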;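 also: competitive labeling of PME-1 active site by serine hydrolase directed probe; 0% = PME-1 with DMSO and 100% = wells lacking PME-1 enzyme; inhibitors block probe labeling so polarization falls and inhibition rises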
Fam108B inh = blocks mouse Fam108B hydrolase in RBBP9 counter-screen; recombinant Fam108B, FP-Rh probe fluorescence polarization; inhibition, % at 9.51 µM; 300,000 tested, 0.33% active; AID 1947;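 active = inhibition above the screen mean inhibition plus 3 SD, computed separately per campaign, cut at about 18% in these data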;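 also: inhibitors lower polarization as less probe binds the enzyme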
LYPLA2 counter = blocks human lysophospholipase 2, a PME1 counter-screen. inhibition, % at 5.9 µM. 320,000 tested, 0.38% active. AID 2177. recombinant LYPLA2, FP-Rh probe fluorescence polarization. O95372;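 active = inhibition above the screen-wide mean plus 3 SD, limit set per campaign, cut at about 26% in these data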;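 also: 0% = LYPLA2 with DMSO and 100% = wells lacking LYPLA2 enzyme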
Target sequence (O95372 whole entry, looked up): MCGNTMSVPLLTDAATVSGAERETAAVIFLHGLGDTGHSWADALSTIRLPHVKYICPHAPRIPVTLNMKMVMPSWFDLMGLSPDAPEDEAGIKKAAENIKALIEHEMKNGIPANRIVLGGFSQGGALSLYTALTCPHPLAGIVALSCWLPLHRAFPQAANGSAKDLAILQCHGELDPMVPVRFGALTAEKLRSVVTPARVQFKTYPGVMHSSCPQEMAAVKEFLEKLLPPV
* = called active by the depositor; · = not tested or not shown. In the library only some 1.9% were active in any assay of this set; here they are far more common.

SMILES | PREPL inhibitor | LYPLA1 inh | GSTO1 counter | PME-1 inh | Fam108B inh | LYPLA2 counter
COc1ccc(C(=O)c2sc3nc(-c4ccccc4)ccc3c2N)cc1 | 13 | -4 | -5 | 35* | 14 | 14
COc1ccc(-c2csc(NC(=O)c3ccccc3NS(=O)(=O)c3ccc(F)c(F)c3)n2)cc1 | 14 | 4 | -48 | 31* | 18 | 12
CC(Sc1nc(N)cc(=O)[nH]1)C(=O)NCC(=O)Nc1ccc(F)c(F)c1F (stereo not given) | 6 | 2 | · | 6 | · | 0
CCn1c(SCC(=O)NNC(=S)Nc2ccc(C)cc2)nnc1-c1ccc(Cl)cc1 | 8 | -1 | 35* | -1 | 2 | 2
O=C(Nc1ccccc1)Nc1sccc1-c1nc2ccccc2s1 | 21 | -21 | -11 | -14 | 12 | -23
CC1(C)CC(=O)C=C(c2ccc3ccccc3c2)C1 | -74 | 4 | · | 7 | · | 4
CCOC(=O)c1c2c(n(C)c1COC)C(=O)C(=O)c1ccc(Br)cc1-2 | 10 | -4 | 56* | -4 | 29* | -2
COc1ccc(NC(=O)c2ccc([N+](=O)[O-])s2)c([N+](=O)[O-])c1 | -1 | -2 | 55* | 1 | 3 | -7
O=C(O)CCc1ccc(-c2ccc(Br)cc2)n1-c1cccc(O)c1 | 0 | 0 | 35* | -1 | 3 | 8
CC(C)N(Cc1nc(-c2ccccc2)no1)C(=O)CN(C)S(=O)(=O)c1ccc(Br)cc1 | -9 | 0 | 5 | 3 | 2 | 9
COc1ccc(CNc2ccc(N3CCOCC3)cc2)cc1 | 21 | -1 | -3 | 1 | -4 | 6
C#CCOCCOCCOCCNc1nc(N2CCN(C(=O)CCCCCCCCCCNC(=O)[C@H]([C@@H](C)CC)n3cc(CCCCN=C(N)N)nn3)CC2)nc(N2CCN(C(=O)CCCCCCCCCCNC(=O)[C@H]([C@@H](C)CC)n3cc(CCCCN=C(N)N)nn3)CC2)n1 | 68* | -2 | -5 | -12 | -23 | 33*
O=C1C(=Cc2ccc(Br)o2)C(=O)c2ccccc21 | -3 | -7 | 33 | -7 | 55* | 2
O=C(CCCn1c(=S)[nH]c2cc3c(cc2c1=O)OCO3)N1CCN(c2ccc(Cl)cc2)CC1 | -97 | 2 | -2 | 4 | -9 | 11
O=C(NCCN1CCOCC1)c1ccc(Cl)cc1O | -1 | 0 | 7 | 0 | -8 | -1
Cc1ccc(NC(=S)NNC(=O)CSc2nnc(-c3ccc(Cl)cc3)n2C2CCCCC2)cc1 | 24 | -1 | -2 | -1 | 0 | 6
O=C(COC(=O)c1cc(-c2cccc3ccccc23)nc2ccccc12)NC1CCS(=O)(=O)C1 (stereo not given) | 36 | 14 | 10 | 43* | 15 | 19
COc1ccc(NC(=O)CCl)cn1 | 3 | 1 | 56* | 6 | 2 | 0
COc1ccccc1NS(=O)(=O)c1ccc(N/N=C/c2ccccc2OCC(=O)O)c([N+](=O)[O-])c1 | 19 | 3 | -9 | 54* | 8 | 6
CC1CCC2(CC1)NC(=O)N(CC(=O)Nc1ccc3[nH]c(=O)[nH]c3c1)C2=O (stereo not given) | -5 | 2 | 2 | -2 | -1 | 3
O=C1c2cc(CO)cc(O)c2C(=O)c2c(O[C@@H]3OC(CO)[C@@H](O)[C@@H](O)[C@@H]3O)cccc21 (stereo not given in full) | -1 | 3 | 7 | 2 | 0 | 6
Cc1cc(N2CCN(C(=O)c3ccco3)CC2)c2ccccc2n1 | 12 | -2 | 5 | 0 | 2 | 0
Clc1ccc(-c2nnc(C3CC3)o2)cc1 | 5 | 5 | 11 | 2 | 1 | 10
O=c1[nH]c(N/N=C\c2ccc3c(c2)OCO3)nc2ccccc12 | 41 | 6 | -1 | 29* | 4 | 7
CC1(OC(=O)c2ccc(Cl)nc2)C(=O)C=C2C=C3CCCN3C=C2C1=O (stereo not given) | 3 | -1 | 35* | 1 | 4 | -2
COc1ccc(-c2cc(C(=O)N3CCN(C(=O)c4ccccc4F)CC3)[nH]n2)cc1 | -3 | 6 | -5 | 30* | 0 | 10
Cc1cccnc1Nc1nc(-c2ccc(O)c(O)c2)cs1 | 3 | 3 | -3 | 36* | -5 | 6
Cc1nn(CC(=O)NCCC2=CCCCC2)c(C)c1S(=O)(=O)N(C)C | 6 | · | · | · | · | ·

High-throughput results (PubChem BioAssay)
